Test results taken from PubChem BioAssay (EPA / NIEHS).
Inconclusive results are not listed. Calls of active or inactive are those of the source. How the source made its calls: active means hit-call score of the fitted dose curve at least 0.9, where 1 is the maximum; inconclusive means response in the unintended direction; inactive means score below 0.9.

Legend:
[1] = read-out: xenobiotic metabolism (CYP1A2), CYP1A2 (gene 1544); assay: CLD_CYP1A2_24hr: CellzDirect (CLD) Gene Expression Assay for xenobiotic metabolism (CYP1A2) at 24 hours (AID 2283683)
How it was run: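 Primary human hepatocytes from two donor preparations dosed daily with multiple concentrations of chemical, 0.2% DMSO vehicle. CYP1A2 mRNA at 24 h quantified by qNPA chemiluminescence; gain of signal analyzed relative to DMSO. Cytotoxicity flagged by phase-contrast morphology.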

[2] = read-out: ABC Transporter (ABCB1), ABCB1 (gene 5243); assay: CLD_ABCB1_24hr: CellzDirect (CLD) Gene Expression Assay for ABC Transporter (ABCB1) at 24 hours (AID 2283684);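 on AC50: potency for increase in ABCB1 mRNA relative to DMSO vehicle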
How it was run: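 Primary human hepatocytes, two donor preparations, dosed daily with fresh solutions; vehicle 0.2% DMSO; harvested at 24 h. ABCB1 mRNA measured by quantitative nuclease protection assay (chemiluminescence); morphology-based cytotoxicity annotated.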

[3] = read-out: Cytochrome P450 2C9 (Homo sapiens) (UniProt P11712); assay: CLD_CYP2C9_24hr: CellzDirect (CLD) Gene Expression Assay for xenobiotic metabolism (CYP2C9) at 24 hours (AID 2283688)
How it was run: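 Primary human hepatocytes from two donor preparations, dosed daily for two days at multiple concentrations; vehicle 0.2% DMSO. CYP2C9 mRNA induction at 24 h measured by qNPA chemiluminescence relative to DMSO; cytotoxicity annotated from morphology.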

[4] = read-out: ABC Transporter (ABCB1), ABCB1 (gene 5243); assay: CLD_ABCB1_48hr: CellzDirect (CLD) Gene Expression Assay for ABC Transporter (ABCB1) at 48 hours (AID 2283695);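 on AC50: potency for induction meaning increase of mRNA over DMSO vehicle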
How it was run: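 Primary human hepatocytes from two donor preparations dosed daily on two consecutive days with 0.2% DMSO vehicle. Harvest at 48 h. ABCB1 mRNA quantified by qNPA with chemiluminescence and fitted for gain of signal versus DMSO.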

[5] = read-out: Cytochrome P450 3A4 (Homo sapiens) (UniProt P08684); assay: CLD_CYP3A4_48hr: CellzDirect (CLD) Gene Expression Assay for xenobiotic metabolism (CYP3A4) at 48 hours (AID 2283698)
How it was run: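 Primary human hepatocytes from two donor preparations dosed daily for two days with multiple chemical concentrations, 0.2% DMSO vehicle. CYP3A4 mRNA at 48 h by quantitative nuclease protection assay, chemiluminescence, positive fit versus DMSO; cytotoxicity flagged morphologically.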

[6] = read-out: alkyl and aryl transferase (GSTA2), GSTA2 (gene 2939); assay: CLD_GSTA2_24hr: CellzDirect (CLD) Gene Expression Assay for alkyl and aryl transferase (GSTA2) at 24 hours (AID 2283693)
How it was run: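 Primary human hepatocytes (two donor preparations) dosed daily for two days with chemicals at multiple concentrations (vehicle 0.2% DMSO); GSTA2 mRNA at 24 h measured by qNPA chemiluminescence, gain-of-signal versus DMSO.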

[7] = read-out: organic anion transporter (SLCO1B1), SLCO1B1 (gene 10599); assay: CLD_SLCO1B1_24hr: CellzDirect (CLD) Gene Expression Assay for organic anion transporter (SLCO1B1) at 24 hours (AID 2283690)
How it was run: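 Primary human hepatocytes (two donor preparations) dosed daily for two days with chemicals at multiple concentrations, 0.2% DMSO vehicle. SLCO1B1 mRNA at 24 h measured by qNPA chemiluminescence; induction fitted relative to DMSO.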

[8] = read-out: sulfotransferase (SULT2A), SULT2A1 (gene 6822); assay: CLD_SULT2A_24hr: CellzDirect (CLD) Gene Expression Assay for sulfotransferase (SULT2A) at 24 hours (AID 2283694);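 on AC50: potency for increased SULT2A1 mRNA level as induction over DMSO baseline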
How it was run: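 Primary human hepatocytes from two donor preparations were dosed daily with fresh solutions, vehicle 0.2% DMSO. At 24 h, lysates went to quantitative nuclease protection (qNPA) with S1 digestion and chemiluminescent readout. Cytotoxicity was annotated from phase-contrast morphology.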

[9] = read-out: glucuronosyltransferase (UGT1A1), UGT1A1 (gene 54658); assay: CLD_UGT1A1_24hr: CellzDirect (CLD) Gene Expression Assay for glucuronosyltransferase (UGT1A1) at 24 hours (AID 2283696)
How it was run: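 Primary human hepatocytes from two donor preparations were dosed (0.2% DMSO vehicle) and harvested at 24 h; UGT1A1 mRNA induction was quantified by chemiluminescent qNPA, fitted as gain relative to DMSO.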

Measured: AC50

Sequence of Cytochrome P450 3A4 (Homo sapiens) (P08684 whole entry, looked up): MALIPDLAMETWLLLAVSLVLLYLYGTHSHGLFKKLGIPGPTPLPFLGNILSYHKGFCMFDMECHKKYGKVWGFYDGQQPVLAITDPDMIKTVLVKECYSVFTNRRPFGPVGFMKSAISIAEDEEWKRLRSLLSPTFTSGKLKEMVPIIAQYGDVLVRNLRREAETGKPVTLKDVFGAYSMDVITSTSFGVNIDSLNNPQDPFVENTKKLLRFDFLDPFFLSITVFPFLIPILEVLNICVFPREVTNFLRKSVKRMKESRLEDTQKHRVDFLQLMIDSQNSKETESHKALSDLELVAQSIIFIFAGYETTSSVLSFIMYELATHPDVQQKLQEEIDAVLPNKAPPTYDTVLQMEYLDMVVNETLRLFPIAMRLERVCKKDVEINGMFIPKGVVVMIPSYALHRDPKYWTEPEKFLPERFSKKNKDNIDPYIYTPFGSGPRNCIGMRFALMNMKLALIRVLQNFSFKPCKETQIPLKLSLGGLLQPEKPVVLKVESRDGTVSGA

Cc1[nH]c(=O)n(C(C)(C)C)c(=O)c1Cl
inactive: [2] | [3] | [4] | [5]
active: [1] 20 µM

CNC(=O)Oc1cccc(N=CN(C)C)c1
inactive: [1] | [2] | [3] | [6] | [4]

COC(=O)c1ccccc1S(=O)(=O)NC(=O)Nc1nc(C)nc(OC)n1
active: [1] 3.08 µM
inactive: [2] | [7] | [6] | [8] | [4] | [5]

[2H]C1([2H])[n+]2ccccc2-c2cccc[n+]2C1([2H])[2H]
inactive: [1] | [2] | [7] | [6]

CCC(C)Nc1c([N+](=O)[O-])cc(C(C)(C)C)cc1[N+](=O)[O-] (configuration not stated)
inactive: [2] | [6] | [8] | [4]
active: [1] 3.05 µM | [5] 2.7 µM

ClC1C(Cl)C(Cl)C(Cl)C(Cl)C1Cl (configuration not stated)
inactive: [2] | [3] | [8] | [4]

O=C(O)COc1ccc(Cl)cc1Cl
inactive: [1] | [2] | [6] | [4] | [5]

CNC(=O)Oc1ccccc1OC(C)C
inactive: [1] | [4]
active: [5] 3.99 µM

COP(=O)(OC)OC=C(Cl)Cl
inactive: [1] | [2] | [7] | [6] | [8] | [4] | [5]

O=C(NC(=O)c1c(F)cccc1F)Nc1ccc(OC(F)(F)C(F)OC(F)(F)F)c(Cl)c1 (configuration not stated)
inactive: [2] | [3] | [6] | [8] | [5]

N#Cc1c(Cl)c(Cl)c(Cl)c(C#N)c1Cl
active: [5] 0.000914 µM
inactive: [2] | [6]

CCc1ccc(C(=O)NN(C(=O)c2cc(C)cc(C)c2)C(C)(C)C)cc1
active: [1] 20 µM | [5] 2.15 µM
inactive: [2] | [7] | [8] | [4]

CC1(c2ccc(Oc3ccccc3)cc2)OC(=O)N(Nc2ccccc2)C1=O (configuration not stated)
inactive: [1] | [7] | [6] | [4] | [5]

O=S(=O)(O)C(F)(F)C(F)(F)C(F)(F)C(F)(F)C(F)(F)C(F)(F)C(F)(F)C(F)(F)F
inactive: [1] | [3] | [6] | [8] | [4] | [5]

N#CN
inactive: [1] | [2] | [7] | [6] | [8] | [4]

O=S1OCC2C(CO1)C1(Cl)C(Cl)=C(Cl)C2(Cl)C1(Cl)Cl (configuration not stated)
active: [4] 29.4 µM | [5] 9.22 µM
inactive: [2] | [3] | [6]

O=[N+]([O-])/N=C1\NCCN1Cc1ccc(Cl)nc1
inactive: [2] | [6] | [8] | [4] | [5]

CC(C)N(C(=O)COc1nnc(C(F)(F)F)s1)c1ccc(F)cc1
active: [5] 5.1 µM
inactive: [1] | [2] | [6] | [8] | [4]

O=C1c2ccccc2C(=O)N1SC(Cl)(Cl)Cl
inactive: [2] | [7] | [6] | [4] | [9]

COP(=S)(OC)Oc1ccc(SC)c(C)c1
active: [1] 9.72 µM
inactive: [5]

O=C(O)C(F)(F)C(F)(F)C(F)(F)C(F)(F)C(F)(F)C(F)(F)C(F)(F)F
inactive: [1] | [2] | [7] | [8] | [4]
active: [5] 3.97 µM

Oc1ccc(Cl)cc1Cc1ccccc1
inactive: [3] | [7] | [6]

CCS(=O)(=O)c1cccnc1S(=O)(=O)NC(=O)Nc1nc(OC)cc(OC)n1
active: [5] 20 µM
inactive: [1] | [2] | [7] | [6] | [8] | [4]

CCOc1nc(NC)nc(NC(=O)NS(=O)(=O)c2ccccc2C(=O)OC)n1
inactive: [2] | [3] | [4] | [5]
active: [1] 7.74 µM

CCCN(CCOc1c(Cl)cc(Cl)cc1Cl)C(=O)n1ccnc1
active: [1] 0.378 µM | [2] 32.7 µM | [4] 20 µM | [5] 0.432 µM

CNC(=O)/C=C(\C)OP(=O)(OC)OC
active: [5] 1.9 µM
inactive: [1] | [3] | [8] | [4]

Oc1cc(Cl)ccc1Oc1ccc(Cl)cc1Cl
inactive: [1] | [2] | [7] | [6] | [8] | [4] | [9] | [5]

CC[C@H](C)[C@H]1O[C@]2(C=C[C@@H]1C)C[C@@H]1C[C@@H](C/C=C(\C)[C@@H](O[C@H]3C[C@H](OC)[C@@H](O[C@H]4C[C@H](OC)[C@@H](O)[C@H](C)O4)[C@H](C)O3)[C@@H](C)/C=C/C=C3\CO[C@@H]4[C@H](O)C(C)=C[C@@H](C(=O)O1)[C@]34O)O2 (tested in a mixture with another compound)
active: [2] 5.84 µM | [8] 12.3 µM | [4] 1.01 µM
inactive: [1] | [7] | [6]

O=C(Nc1ccccc1)Nc1cnns1
inactive: [7] | [5]
active: [1] 6.13 µM
